From the supplement of paper PMC6555819

What was measured:
Experiment in all cases: PBM binding z-score (relative to random genomic background probes); higher = stronger binding; sequences stand for … in GC…GCGATTGACAGCGTAGAATGAAGG
[1] = tested on: FXR:RXRa (NR concentration 270 nM, RXRa partner concentration 90 nM)
How it was run: (§1)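 Probes were double-stranded and carried 34-nt variable regions with direct-repeat seeds, single-nucleotide variants, half-site ablations and random human genomic background sequences, printed on custom Agilent 4×180K protein-binding microarrays. Arrays were incubated 1 h with ligand-free nuclear receptor dimers in PBS pH 7.4, 2% milk, 0.02% Triton X-100, 1 mM DTT, 0.2 mg/mL BSA and 0.4 mg/ml salmon testes DNA. Antibodies against each partner (one per run) detected binding, and scanned fluorescence was regression-normalized. Binding z-scores use the random background probes as reference.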

[2] = tested on: LXRa:RXRa (NR concentration 270 nM, RXRa partner concentration 90 nM)
How it was run: as §1

[3] = tested on: LXRa homodimer (NR concentration 270 nM)
How it was run: as §1

[4] = tested on: LXRb:RXRa (NR concentration 270 nM, RXRa partner concentration 90 nM)
How it was run: as §1

[5] = tested on: LXRb homodimer (NR concentration 270 nM)
How it was run: as §1

[6] = tested on: PPARa:RXRa (NR concentration 270 nM, RXRa partner concentration 90 nM)
How it was run: as §1

[7] = tested on: PPARg:RXRa 270nM:90nM, anti-RXR (NR concentration 270 nM, RXRa partner concentration 90 nM)
How it was run: as §1

[8] = tested on: PPARg:RXRa 30nM:10nM, anti-RXR (NR concentration 30 nM, RXRa partner concentration 10 nM)
How it was run: as §1

[9] = tested on: PPARg:RXRa 90nM:30nM, anti-RXR (NR concentration 90 nM, RXRa partner concentration 30 nM)
How it was run: as §1

Sequence | PBM binding z-score [1] | PBM binding z-score [2] | PBM binding z-score [3] | PBM binding z-score [4] | PBM binding z-score [5] | PBM binding z-score [6] | PBM binding z-score [7] | PBM binding z-score [8] | PBM binding z-score [9]
GATACAGGGTCAAGGCCAGAATACGCGTATTGAT | 6.98 | 4.25 | 0.231 | 4.25 | 0.223 | 5.84 | 5.74 | 2.61 | 4.58
GATTCAGGGTCAGCTAGAGGCCAGAGTATGGAAA | 5.24 | 3.64 | -0.0707 | 3.25 | -0.355 | 5.13 | 4.14 | 1.13 | 3.05
TGAATGAGGTGAAAGATCAGGGAACGTGGCGTCG | 1.19 | 1.1 | -0.421 | 0.428 | 0.209 | 4.52 | 6.92 | 6.44 | 7.54
ACTCGGAGGACAGAGGTCAGAGCTACGCCAGTGA | 2.85 | 3.27 | 0.56 | 2.62 | -0.0333 | 3.83 | 4.96 | 2.62 | 4.8
CGCACTAGGTCATTGACAGGACAGTGAATAGTAA | 4.64 | 3.31 | 0.73 | 2.31 | 0.424 | 4.38 | 5.96 | 3.36 | 5.26
GCTTCCGGGTCAAAGGTTATAGCATGAATAGAAT | 7.32 | 5.48 | 0.542 | 5.76 | 0.776 | 6.97 | 9.9 | 10.7 | 11.4
CCTTACGGGTCACGGTTATAGCACGGGTGGTACG | 5.96 | 4.01 | 0.000447 | 3.23 | -0.179 | 5.56 | 5.89 | 2.69 | 4.69
CGGACTGGGGCAAAGGTTACCATACTCAGTACGA | 1.68 | 1.67 | -0.108 | 2.34 | -0.125 | 6.02 | 9.26 | 9.67 | 11.7
CGAACTAGGTCCTTGACAGGACAGTGAATAGTAA | -0.28 | -0.522 | 0.156 | -0.566 | -0.907 | 0.107 | 0.252 | -0.201 | -0.145
ATCGAACGGTCGAGGTGAGTATAGAGAAAGGGAA | -0.0198 | -0.0653 | -0.353 | -0.34 | -0.587 | 0.105 | -0.114 | -0.342 | -0.333
CAAACTAGGTCAAAGGTCAAGGTCGAGCCAACCA | 8.28 | 7.09 | 5.12 | 6.8 | 2.23 | 7.68 | 11.5 | 15.3 | 14.1
TCATATAGGTTAAAGGTGAAAGTCGGTGTGGTAA | 4.54 | 4.09 | 0.882 | 3.59 | 0.683 | 6.28 | 9.55 | 10.5 | 11.5
CCTACTGGGCCAAAACGGTCATTGATGCCGATAA | -0.421 | -0.427 | 0.0364 | -0.333 | -0.867 | 0.309 | 0.904 | -0.186 | 0.162
GGAACGGGGGCATTCGAGTTGATAGCATGGCGAT | 3.01 | 4.03 | 0.603 | 4.98 | 6.54 | 3.99 | 4.08 | 1.54 | 3.65
CGTCCAAGGTCAATGTTAGGTCAGTGAAAGCATT | 6.44 | 5.88 | 2.85 | 4.38 | 1.35 | 5.51 | 4.66 | 0.937 | 3.1
CGTCCAAGGTCAATGCTAGCTCAGTGAAAGCATT | 6.48 | 4.48 | 0.31 | 3.45 | 0.696 | 4.83 | 4 | 0.365 | 2.62
CAAACTAGGTCAAGGTCAAATTCGGTTTGTGCCA | 6.94 | 5.69 | 5.04 | 5.06 | 2.23 | 6.07 | 7.8 | 6.71 | 8.35
ACTAGAAGGCCAAGGGTCACTCAAGATTAGTCCG | 3.27 | 3.28 | 0.426 | 3.25 | -0.267 | 4.51 | 7.08 | 5.69 | 7.96
ATCTCTAGGTAAATGTTCAGTGAATCCCGAGGAT | 0.0255 | -0.125 | -0.0436 | -0.389 | 0.584 | 0.133 | 1.01 | 0.602 | 0.967
CCCACTGGGGCAAAGGTTACCATACTCAGTACGA | 1.6 | 1.6 | -0.143 | 2 | -0.809 | 5.98 | 9.71 | 9.33 | 11.5
CGTCCAAGGTCAGAGAGGTCAGTGTATGCCGAGT | 6.02 | 5.1 | 3.33 | 4.4 | 0.458 | 4.71 | 3.98 | 0.927 | 2.53
ACTTGGAGGACAAAGGTCAGAGCTACGCCAGTGA | 4.75 | 4.49 | 1.97 | 3.58 | 0.676 | 5.71 | 9.07 | 8.21 | 10.6
ATCTCTAGGTGAAAGTTCAGTGAATCCCGAGGAT | 1.41 | 1.98 | 1.24 | 1.43 | 0.429 | 5.61 | 9.55 | 9.07 | 11.4
TTAACAAGGTGAAAGGTCGTTGATGCACGCCTTG | 3.99 | 3.48 | 0.202 | 2.81 | -0.19 | 6 | 8.81 | 9.66 | 9.79
CAAACTAGGTCAAAGGTCAGAGTCGAGCCAACCA | 7.83 | 6.32 | 3.45 | 6.4 | 1.62 | 7.34 | 11.1 | 13.1 | 13.7
TCATATAGGTTAAGGTGAAAGTCGAACGATATGA | 2.27 | 1.59 | 0.00535 | 1.55 | 0.204 | 3.44 | 4.61 | 4.32 | 4.87

Sequence | PBM binding z-score [1] | PBM binding z-score [2] | PBM binding z-score [3] | PBM binding z-score [4] | PBM binding z-score [5] | PBM binding z-score [6] | PBM binding z-score [7] | PBM binding z-score [8] | PBM binding z-score [9]
CCTTACGGGTCGCTGACAGGTTATAGCATTTGGA | 0.72 | 1.23 | -0.237 | 0.781 | -0.428 | 1.71 | 0.371 | -0.323 | -0.0613
CAAACTAGGTCACGAAAGGTCAAAGTTGAATGAC | 7.31 | 8.11 | 8.31 | 7.43 | 2.68 | 6.6 | 8.55 | 7.45 | 8.74
CGAACTAGGTCAAAGGACACTGAAAGGCGACGTA | 4.53 | 2.6 | 0.187 | 2.15 | -0.198 | 5.49 | 8.98 | 10.1 | 10.8
AGAATGGGGTTAAGATCAGGGAAACAGAATACAT | 4.23 | 3.54 | 0.59 | 4.19 | 2.1 | 5.62 | 4.5 | 2.12 | 3.37
ATAGAAAGGTCGAAGGTGAGTATACCCACCCGAA | 4.15 | 3.25 | 0.28 | 2.61 | 0.606 | 4.56 | 5.47 | 2.38 | 4.64
GATACAGGGTCAGCTAGAGGTCAGAGTATGGAAA | 6 | 5.81 | 3.45 | 4.98 | 0.386 | 5.57 | 5.22 | 1.99 | 3.52
CATACAGGGTCATCTAGGCCAGAGTAGGGACGGC | 6.67 | 4.77 | 0.311 | 3.7 | 0.71 | 5.58 | 5.22 | 2.16 | 4.02
CAAACTAGGTCAAAGGTCAACGTCGAGCCAACCA | 8.3 | 7.18 | 5.23 | 7.01 | 2.37 | 7.5 | 11.3 | 13.9 | 14.4
ACTTACGGGTCAAGGAGGTTATAGCACGCGTATA | 6.35 | 4.93 | 1.1 | 4.17 | 0.922 | 5.72 | 5.1 | 2.1 | 3.84
CCGACTGGGGCAAAGGTTACGATACTCAGTACGA | 1.82 | 1.6 | -0.076 | 2 | -1.04 | 5.62 | 9.56 | 9.53 | 11.7
ACTCGGAGGATAAAGGTCAGAGCTACGCCAGTGA | 3.3 | 3.42 | 1.27 | 2.83 | 0.273 | 4.23 | 6.4 | 5 | 6.8
CAAACTAGGTCACAGAGGTCAAAGTTCGTGCGTA | 7.37 | 6.84 | 7.98 | 6.7 | 2.18 | 6.83 | 8.37 | 6.72 | 8.5
GCTTACGGGTCAAAGGTTATGGCATGAATAGAAT | 6.72 | 5.85 | 0.622 | 5.65 | 0.792 | 6.79 | 9.38 | 9.74 | 10.5
ATCGAAAGGTCGAAGGTGAGTACACCCACCCGAA | 4.49 | 3.49 | 0.413 | 2.92 | 0.705 | 4.68 | 4.86 | 2.04 | 3.87
CTAACTAGGTCAAGGTCAAAGTCGGTTTGTGCCA | 6.55 | 5.3 | 4.54 | 4.54 | 1.41 | 6.04 | 7.82 | 7.09 | 8.36
ATATGTAGGTCAGGGTCATTCAGAAAGTAGGGAA | 5.82 | 4.89 | 1.68 | 5.11 | 2.07 | 6.06 | 7.66 | 6.11 | 7.76
CCTTACGGTTCACTGACAGGTTATAGCATTTGGA | 1.66 | 2.43 | 1.04 | 1.89 | 0.471 | 2.33 | 1.08 | 0.683 | 0.771
CAAACTAGGTCACCGGAAGGTCAAAGTTCGCATG | 6.72 | 6.36 | 5.74 | 5.3 | 1.86 | 6.44 | 8.11 | 6.06 | 8.3
TCATATAGGTAATCAGGTGAAAGTCCGTAAGTTA | 1.07 | 0.945 | 0.314 | 0.96 | 0.374 | 2.68 | 4.24 | 4.28 | 4.2
CTAACTAGGTCACAGAGGTCAAAGTCCGTGCGTA | 7.38 | 6.55 | 7.37 | 6.19 | 2.21 | 6.62 | 8.54 | 7.16 | 9.04
AAAATGAGGTTAAGATCAGGGAAACAGAATACAT | 2.83 | 2.62 | 0.171 | 2.1 | 0.347 | 4.04 | 2.67 | 1.16 | 2.41
GATACAGGGTGAGCTAGAGGCCAGAGTATGGAAA | -0.454 | -0.464 | -0.638 | -0.678 | -1.4 | 0.23 | -0.0418 | -0.29 | -0.422
TCATATAGGTAATAAAGGTGAAAGTCGGCATCTA | 1.82 | 2.15 | 0.741 | 1.79 | 0.336 | 3.1 | 4.44 | 4.71 | 4.65
CGTCCAAGGTCAATTCTAGGTCAGTGAAAGCATT | 6.85 | 5.63 | 3.88 | 4.73 | 2.2 | 5.01 | 4.59 | 1.17 | 3.25
TGGCCTAGGTCATGGGCCAGTATACCACGCGAAC | 4.4 | 2.91 | -0.382 | 1.57 | -1.26 | 3.93 | 3.6 | 0.481 | 2.22
TAGCCTAGGTCATGGGCCTGTATACCACGCGAAC | 4.51 | 3.39 | 0.196 | 2.64 | -0.604 | 4.12 | 3.29 | 0.751 | 2.07
